# Screening results from PubChem.
# Most compounds without a hit are left out; they make up all but 28% or so of the library.
# CYP2C19 act – increases human CYP2C19 enzyme activity | P33261 | recombinant CYP2C19, luciferin-H EGE luminescence; stronger effect = higher value; 0 = fully inhibited enzyme, 1 = untreated enzyme | activation factor at 5 µM | 96,000 tested, under 10 active;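 active means activation factor of at least 2 at 5 µM in the primary screen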;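 further: 0 = wells with 2.5 mM tranylcypromine and 1 = vehicle-only wells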
# CYP2C9 inh – human CYP2C9 inhibition; P11712; CYP2C9 Supersomes, luciferin-H conversion, luminescence; inhibition, % at 5 µM; 96,000 tested, 20% active; AID 777;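 active means blocking of liver enzyme CYP2C9 beyond about 50% at 5 µM, limit read from the data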
# Target sequence (P11712 whole entry, looked up): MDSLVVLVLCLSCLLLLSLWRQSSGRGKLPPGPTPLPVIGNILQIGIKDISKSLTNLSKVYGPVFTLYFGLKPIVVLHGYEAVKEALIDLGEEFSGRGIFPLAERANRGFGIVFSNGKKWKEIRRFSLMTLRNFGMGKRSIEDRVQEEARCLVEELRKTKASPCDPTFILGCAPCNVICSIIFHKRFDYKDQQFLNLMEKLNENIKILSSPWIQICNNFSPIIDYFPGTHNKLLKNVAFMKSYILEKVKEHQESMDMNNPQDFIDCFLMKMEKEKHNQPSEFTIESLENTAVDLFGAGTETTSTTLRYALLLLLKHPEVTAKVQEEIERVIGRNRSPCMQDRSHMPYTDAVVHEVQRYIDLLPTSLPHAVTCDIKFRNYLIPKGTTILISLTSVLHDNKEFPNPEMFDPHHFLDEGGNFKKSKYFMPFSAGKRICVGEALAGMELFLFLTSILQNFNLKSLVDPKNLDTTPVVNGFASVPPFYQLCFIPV
# CYP2C9 act – CYP2C9 (human) activation. P11712. recombinant CYP2C9, luciferin-H conversion, luminescence; stronger effect = higher value; factor 1 = untreated enzyme, 0 = blocked. activation factor at 5 µM. 96,000 tested, 1.4% active;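 active means activation factor of 2 or more for CYP2C9 at a 5 µM dose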;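 further: 0 = sulfaphenazole-blocked wells and 1 = vehicle-only wells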
# CD11b adhes inh – CD11b/CD18-fibrinogen binding inhibition; P05107+P11215; K562 CD11b/CD18 adhesion to fibrinogen, ATPlite luminescence; Mn2+ added to activate the integrin; AID 1497; 93,000 tested, 0.54% active; inhibition, % at 10 µM;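 active means primary inhibition of 50% or more at 10 µM, then 40% or more on retest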
# CYP2C19 inhib – inhibitors of human CYP2C19; P33261; CYP2C19 Supersomes, luciferin-H EGE luminescence, 30 min; inhibition, % at 5 µM; 96,000 tested, 21% active; AID 778;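 active means CYP2C19 inhibition above a set limit at 5 µM in the primary screen, cut at about 50% in these data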;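 further: plate controls were negative control wells for no effect and 2.5 mM tranylcypromine positive control for full effect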
# Mac1 fbg enh – enhancers of human CD11b/CD18 binding to fibrinogen; P05107+P11215; K562 CD11b/CD18 adhesion to fibrinogen, ATPlite luminescence; activation, % at 10 µM; 93,000 tested, 0.07% active;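 active means 10 µM primary screen giving 50% or more activity, confirmed by 40% or more on retest at that dose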
# Numbers without * were called inactive; . = no result given.
SMILES,CYP2C19 act,CYP2C9 inh,CYP2C9 act,CD11b adhes inh,CYP2C19 inhib,Mac1 fbg enh
O=C(CCC1CCCCC1)N1CCN(Cc2ccc3c(c2)OCO3)CC1,0.1,86.8*,0.1,18.1,91.4*,0.5
Cc1nc(C(=O)N(C)C)nn1-c1cc(Cl)ccc1Cl,1.1,-7.1,1.1,-0.4,-14.5,-5.4
c1ccc2c(c1)NC1(CCCCCC1)n1c-2nc2ccccc21,0.8,51.2*,0.5,14.0,22.7,-3.3
COc1ccccc1C(=O)NCCc1nc2ccccc2[nH]1,0.1,58.0*,0.4,-3.8,87.5*,0.8
CCOc1ccc(CN2CCC(C(=O)N3CCN(c4ccccc4F)CC3)CC2)cc1OC,1.2,-4.3,1,5.7,-15.4,0.2
Cc1ccc(N2CCN(C(=O)c3ccccc3NC(=O)C3CC=CCC3C(=O)O)CC2)cc1 (stereo unspecified),0.5,36.8,0.6,-19.1,51.5*,-4.7
O=C(CN1C(=O)c2cccc3cccc1c23)NCc1ccc2c(c1)OCO2,0.3,-299.5,4*,3.9,68.0*,-1.7
O=C(c1ccco1)N1CCN(C(=O)c2snc3ccc(Cl)cc23)CC1,0.8,48.7,0.5,3.5,17.6,-3.7
NC(=O)C1(N2CCCCC2)CCN(C(=O)NC2CCCCC2)CC1,1,12.6,0.9,0.0,1.8,-3.6
COc1ccc(S(=O)(=O)Nc2ccc(S(=O)(=O)N3CCCCC3)cc2)cc1C,0.4,87.5*,0.1,27.7,57.5*,-1.6
CCOc1cc(C(=O)OCC(=O)c2c[nH]c3ccccc23)ccc1OCC(=O)N1CCOCC1,0.7,41.2,0.6,18.2,29.3,3.9
CCOC(=O)N1CCN(C(=O)c2ccc3nc(SCc4ccc(F)cc4)n(C)c3c2)CC1,0.5,65.4*,0.3,.,48.6,.
CC(=O)OC1COC(N2CCc3cc([N+](=O)[O-])ccc32)C(OC(C)=O)C1OC(C)=O (stereo unspecified),0.3,80.6*,0.2,.,72.3*,.
O=C(CC1C(=O)N(c2ccccc2)C(=O)N1C1CCCCC1)Nc1ccccc1 (stereo unspecified),0.5,18.4,0.8,14.8,52.4*,2.2
OC(COCc1cccs1)CN1CCN(c2ccccn2)CC1 (stereo unspecified),1,-9.6,1.1,-7.0,-0.5,-3.5
Cn1cc(SCC(=O)Nc2ccc3c(c2)OCO3)c2ccccc21,0,65.1*,0.3,1.2,100.4*,0.7
CCc1c(C)nc(N)n2c(SCC(=O)N3CCN(c4ccccc4OC)CC3)nnc12,0.7,20.4,0.8,6.6,32.3,-0.5
CCOC(=O)/C(N=Nc1c(Br)cc(Br)cc1Br)=C(\C)O,0.8,22.2,0.8,12.3,17.7,-2.9
Cc1nc(CNS(=O)(=O)c2ccc3c(c2)OCCO3)cs1,0.1,-22.8,1.2,2.0,86.6*,-0.7
O=C(NC1CCc2ccccc21)C1CCN(S(=O)(=O)c2ccc(-n3cnnn3)cc2)CC1 (stereo unspecified),1.2,-23.2,1.2,-14.0,-17.7,0.9
CC1Cc2ccccc2N1S(=O)(=O)c1cccs1 (stereo unspecified),0.2,3.6,1,81.8,80.9*,-3.9
COc1ccc(NC(=O)CN2CCCN(S(=O)(=O)c3ccc(F)cc3)CC2)cc1,0.1,53.1*,0.5,2.2,88.6*,-2.4
CCc1ccc(-c2csc3ncn(CC(=O)N4CCOCC4)c(=O)c23)cc1,1.1,2.8,1,-7.6,-5.5,2.0
COC(=O)CSc1nc2ccccc2o1,1,11.2,0.9,.,2.8,.
COc1cc(CNCCc2c[nH]c3ccccc23)ccc1OCc1ccccc1F,0.6,11.0,0.9,15.3,36.7,-2.3
SMILES,CYP2C19 act,CYP2C9 inh,CYP2C9 act,CD11b adhes inh,CYP2C19 inhib,Mac1 fbg enh
CCn1cc(C(=O)OCC(=O)N(C)C2CCS(=O)(=O)C2)c(=O)c2ccc(C)nc21 (stereo unspecified),1.1,-28.5,1.3,5.3,-7.4,-1.5
CCOC(=O)CSc1nnc(CSc2nc3ccccc3c(=O)[nH]2)n1-c1ccccc1,0.8,48.0,0.5,6.3,21.2,-3.7
Cc1nc(N2CCN(C(=O)COc3ccccc3)CC2)c2c(C)c(C)sc2n1,0.6,92.6*,0.1,69.2,36.0,-3.4
COc1ccc(NC(=O)c2noc3c2CCC3)cc1,0.4,26.7,0.7,-5.3,62.0*,3.0
O=C(c1ccccc1)c1ccc(OCC(O)CN2CCN(Cc3ccccc3)CC2)cc1 (stereo unspecified),0.6,36.5,0.6,19.3,39.6,-5.5
CCOC(=O)N(CC)OC(=O)Nc1ccc(Cl)cc1,0.2,57.9*,0.4,-2.5,77.6*,-4.6
O=S(=O)(NCc1cc(-c2ccccc2)no1)c1ccc(Cl)cc1,0.2,5.0,0.9,.,77.6*,.
O=S(=O)(N/N=C/c1cn(Cc2ccccc2)c2ccccc12)c1ccccc1,0.9,87.1*,0.1,23.1,14.0,0.2
CCSc1nnc(NC(=O)c2cc(C)nc3ccccc23)s1,0.9,16.9,0.8,2.0,7.2,-1.8
O=C(O)CCn1cnc2ccccc2c1=O,0.8,-3.4,1,-19.0,15.1,-4.3
COc1ccc(-c2nnn(CC(=O)N(Cc3ccccc3Cl)C(C(=O)NCC3CCCO3)c3ccco3)n2)cc1 (stereo unspecified),0.9,43.2,0.6,.,7.0,.
COc1ccc(C2=NN(C(=O)c3cccc([N+](=O)[O-])c3)C(c3cccc([N+](=O)[O-])c3)C2)cc1 (stereo unspecified),0.9,44.0,0.6,-20.1,8.4,-2.3
CCOC(=O)c1cccc(NC(=O)c2cc3sccc3n2C)c1,0,91.6*,0.1,1.1,96.1*,1.6
O=C1CCCc2ccccc2N1Cc1ccccc1Cl,0.1,46.4,0.5,.,87.8*,.
N#CC(C(=O)NCCc1ccccc1)c1nc2ccccc2nc1N1CCOCC1 (stereo unspecified),1.1,-17.4,1.2,-10.9,-10.7,3.9
CC(C)(C)c1nc(SCC(=O)Nc2nc3c(s2)CCCC3)c2ccccc2n1,1,30.3,0.7,.,-1.1,.
CC(C)C(NC=C1C(=O)OC(C)(C)OC1=O)C(=O)O (stereo unspecified),1,65.0*,0.3,9.7,2.3,-4.2
CCOC(=O)c1ccc(NC(=O)Cn2cccc2)cc1,0.8,34.9,0.7,-2.3,20.6,0.4
COc1ccc(-c2ccc(C#N)c(SCC(=O)NCCc3ccccc3)n2)cc1OC,.,.,.,-5.0,.,21.4
O=C(O)c1ccc(C(=O)c2ccc3c(c2)C(=O)N(Cc2ccco2)C3=O)cc1,0.9,44.5,0.6,-23.1,9.5,0.2
Cn1c(CN2CCCCC2)nc2cc(NC(=O)c3cccc(Br)c3)ccc21,0.9,10.1,0.9,59.0*,8.5,-4.3
